NOD2-RIPK2 inh: NOD2-RIPK2 protein interaction inhibition; O43353; CHO BLA complementation NOD2-RIPK2, CCF4 ratio; inhibition, % at 4.98 µM; actives 0.38% (n = 360,000); AID 624267; in the data active means inhibition above about 21%
B2AR ag: human beta-2 adrenergic receptor agonism by FAP; Am2.2-beta2AR cells, FAP receptor internalization, flow cytometry; P07550; actives 0.43% (n = 340,000); response, % (no concentration beside the values);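 active means response above a set limit, near 3 SD of response in nonfluorescent compounds, cut at about 42% in these data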
TLR9-MyD88 block: TLR9-MyD88 interaction inhibition. CHO BLA complementation TLR9-MyD88, CCF4 FRET ratio. inhibition, % at 4.98 µM. actives 0.21% (n = 340,000). AID 504734;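 active means inhibition above the mean over all tested compounds plus 3 SD, cut at about 21% in these data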
TLR4 MyD88 comp: blocks binding of human TLR4 to MyD88; O00206+Q99836; HeLa CL3-4 TLR4/MyD88 BLA complementation, FRET ratio; inhibition, % at 8.4 µM; actives 0.18% (n = 200,000); AID 861; in the data active means inhibition above about 25%
NTR1 agonist: NTR1 (human) agonism; activation, % at 20 µM; NTR1-U2OS beta-arrestin-GFP spot imaging, agonist mode; actives 0.17% (n = 330,000);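 active means activation at or above 40% of the spot to cytoplasm intensity ratio, with at least 20 cells analyzed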
Target sequence (P30989 whole entry, looked up): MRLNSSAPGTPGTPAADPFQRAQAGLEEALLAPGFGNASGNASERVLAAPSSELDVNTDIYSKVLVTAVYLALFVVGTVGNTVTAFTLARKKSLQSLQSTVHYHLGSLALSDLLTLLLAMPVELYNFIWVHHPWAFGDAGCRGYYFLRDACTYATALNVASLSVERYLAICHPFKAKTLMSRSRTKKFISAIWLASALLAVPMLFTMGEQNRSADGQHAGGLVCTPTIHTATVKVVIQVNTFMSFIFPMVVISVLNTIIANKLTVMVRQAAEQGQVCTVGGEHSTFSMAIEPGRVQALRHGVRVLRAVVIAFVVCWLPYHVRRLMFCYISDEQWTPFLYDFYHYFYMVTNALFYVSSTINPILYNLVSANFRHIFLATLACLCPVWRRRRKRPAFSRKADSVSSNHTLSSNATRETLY
ABHD5 PLIN5 PPI: ABHD5-PLIN5 protein interaction inhibition | Q00G26+Q8WTS1 | Split G. princeps luciferase complementation, luminescence, 4 h | inhibition, % at 4 µM | actives 0.78% (n = 360,000);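 active means inhibition above the mean inhibition across every tested compound plus 3 SD, cut at about 22% in these data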
TLR4-MyD88 conf: TLR4-MyD88 interaction inhibition confirmed | shares compounds with TLR4 MyD88 comp | HeLa CL3-4 BLA complementation, CCF4 FRET ratio | inhibition, % at 8.4 µM | actives 50% (n = 350);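 active means mean inhibition across three repeat runs above about 25% carried over from the earlier screen, limit read from the data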
BLA inh HeLa: beta-lactamase inhibition flagged in TLR4-MyD88 counter-screen; shares compounds with TLR4 MyD88 comp; HeLa BLA reporter, CCF4 FRET ratio; inhibition, % at 8.4 µM; actives 63% (n = 350);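 active means mean inhibition over three repeats above about 26% taken from the earlier screen, limit read from the data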;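 further: HeLa cells stably expressing beta-lactamase reporter as counterscreen for TLR4-MyD88 inhibitors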
NTR1 ag conf: confirmation of agonists of human NTR1. shares compounds with NTR1 agonist. activation, % at 20 µM. NTR1-U2OS beta-arrestin-GFP translocation imaging. AID 504550. actives 38% (n = 480);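 active means mean activation at 20 µM of at least 40%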
TLR9-MyD88 conf: confirmation of human TLR9-MyD88 binding inhibitors; actives 51% (n = 680); CHO TLR9/MyD88 BLA complementation, CCF4 FRET ratio; AID 540250; inhibition, % at 4.98 µM; shares compounds with TLR9-MyD88 block;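 active means mean inhibition across three repeats above about 21% taken from the earlier screen, limit read from the data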;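 further: blue over green emission ratio reports constitutive TLR9 MyD88 association via BLA complementation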
BLA counter-1: non-selective beta-lactamase inhibitors in TLR9-MyD88 counter-screen; shares compounds with TLR9-MyD88 block; CHO-BLA cells, CCF4 FRET ratio, BLA reporter; inhibition, % at 4.98 µM; actives 7% (n = 680); AID 540251;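 active means mean inhibition above a 50% cutoff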;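 further: counterscreen of TLR9-MyD88 hits on CMV-driven BLA in CHO-K1 cells; higher means less blue over green ratio so more BLA blockade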
TLR9 CHO cytotox: CHO cell toxicity counter-screen for TLR9-MyD88 inhibitors | shares compounds with TLR9-MyD88 block | TLR9-MyD88 CHO cells cytotoxicity, luminescence | inhibition, % at 4.98 µM | actives 39% (n = 680) | AID 588336; in the data active means inhibition above about 11%
NOD2-RIPK2 conf: confirmation of human NOD2-RIPK2 interaction inhibitors; inhibition, % at 4.98 µM; CHO cells, NOD2-RIPK2 BLA complementation, CCF4 FRET; shares compounds with NOD2-RIPK2 inh; actives 70% (n = 1,200);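 active means mean inhibition across replicates above a set limit taken from the earlier primary screen, cut at about 21% in these data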
BLA counter-2: counter-screen for NOD2-RIPK2 interaction inhibitors: BLA reporter; shares compounds with NOD2-RIPK2 inh; CHO BLA reporter, CCF4 FRET ratio, counterscreen; inhibition, % at 4.98 µM; actives 57% (n = 1,200);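 active means mean inhibition above the low-control mean inhibition plus three low-control SD, cut at about 11% in these data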
A number is an active result. This is a sample that favours compounds with a hit; in the whole collection about 1.5% have one here.

Results for COc1ccc(C(O)c2nc(-c3ccncc3)cs2)cc1 (centres undefined) ?
NOD2-RIPK2 inh: inactive; ABHD5 PLIN5 PPI: inactive

What do the screens show for `O=C(/C=C/c1cn(CC(O)CN2CCCCCC2)c2ccccc12)c1cccs1` (centres undefined)?
NOD2-RIPK2 inh: 47; B2AR ag: inactive; TLR9-MyD88 block: 47; TLR4 MyD88 comp: 31; NTR1 agonist: inactive; ABHD5 PLIN5 PPI: inactive; TLR4-MyD88 conf: 37; BLA inh HeLa: 60; TLR9-MyD88 conf: 28; BLA counter-1: inactive; TLR9 CHO cytotox: inactive; NOD2-RIPK2 conf: 56; BLA counter-2: 52

What do the screens show for `CCCCCCCCn1c2c(c(=N)c3ccccc31)CCC2`?
NOD2-RIPK2 inh: 21; B2AR ag: inactive; TLR4 MyD88 comp: 35; NTR1 agonist: 61; ABHD5 PLIN5 PPI: inactive; TLR4-MyD88 conf: inactive; BLA inh HeLa: 28; NTR1 ag conf: 50; NOD2-RIPK2 conf: inactive; BLA counter-2: inactive

Results for O=c1[nH]c2ccccc2nc1/C=C/c1ccc(O)cc1 ?
NOD2-RIPK2 inh: 38; B2AR ag: inactive; TLR9-MyD88 block: 36; TLR4 MyD88 comp: 36; NTR1 agonist: inactive; ABHD5 PLIN5 PPI: inactive; TLR4-MyD88 conf: 30; BLA inh HeLa: 53; TLR9-MyD88 conf: inactive; BLA counter-1: inactive; TLR9 CHO cytotox: inactive; NOD2-RIPK2 conf: 42; BLA counter-2: 53

Results for O=C1c2cccc3c(N4CCCCC4)ccc(c23)C(=O)N1c1ccccc1O ?
NOD2-RIPK2 inh: 52; B2AR ag: inactive; TLR9-MyD88 block: 49; TLR4 MyD88 comp: 28; NTR1 agonist: inactive; ABHD5 PLIN5 PPI: inactive; TLR4-MyD88 conf: 26; BLA inh HeLa: 39; TLR9-MyD88 conf: 32; BLA counter-1: inactive; TLR9 CHO cytotox: inactive; NOD2-RIPK2 conf: 60; BLA counter-2: 66

Results for CCCCNc1c2c3c(cccc3n(C)c1=O)C(=O)c1ccccc1-2 ?
NOD2-RIPK2 inh: 47; B2AR ag: inactive; TLR9-MyD88 block: 36; TLR4 MyD88 comp: 41; NTR1 agonist: inactive; ABHD5 PLIN5 PPI: inactive; TLR4-MyD88 conf: 26; BLA inh HeLa: 47; TLR9-MyD88 conf: 26; BLA counter-1: inactive; TLR9 CHO cytotox: inactive; NOD2-RIPK2 conf: 52; BLA counter-2: 58

What do the screens show for `Cn1c(=O)c(NCCc2ccccc2)c2c3c(cccc31)C(=O)c1ccccc1-2`?
NOD2-RIPK2 inh: 38; TLR9-MyD88 block: 37; TLR4 MyD88 comp: 39; NTR1 agonist: inactive; ABHD5 PLIN5 PPI: inactive; TLR4-MyD88 conf: 39; BLA inh HeLa: 64; TLR9-MyD88 conf: 37; BLA counter-1: inactive; TLR9 CHO cytotox: inactive; NOD2-RIPK2 conf: 63; BLA counter-2: 71

Results for N#C/C(=C/c1ccc(-c2ccc(S(N)(=O)=O)cc2)o1)c1nc2ccccc2s1 ?
NOD2-RIPK2 inh: 39; B2AR ag: inactive; TLR9-MyD88 block: 47; TLR4 MyD88 comp: 46; NTR1 agonist: inactive; ABHD5 PLIN5 PPI: inactive; TLR4-MyD88 conf: 46; BLA inh HeLa: 75; TLR9-MyD88 conf: 46; BLA counter-1: inactive; TLR9 CHO cytotox: 24; NOD2-RIPK2 conf: 71; BLA counter-2: 71

How did CCN1CCc2c(sc(NC(=O)Nc3ccc(Cl)c(Cl)c3)c2C(N)=O)C1 do in these assays?
NOD2-RIPK2 inh: 41; B2AR ag: inactive; TLR9-MyD88 block: 48; TLR4 MyD88 comp: 35; ABHD5 PLIN5 PPI: inactive; TLR4-MyD88 conf: 38; BLA inh HeLa: 60; TLR9-MyD88 conf: inactive; BLA counter-1: inactive; TLR9 CHO cytotox: 20; NOD2-RIPK2 conf: 24; BLA counter-2: 30

How did CCOc1cc(CNCc2ccccn2)cc(Cl)c1OC do in these assays?
NOD2-RIPK2 inh: inactive; B2AR ag: inactive; TLR9-MyD88 block: inactive; TLR4 MyD88 comp: inactive; NTR1 agonist: inactive; ABHD5 PLIN5 PPI: inactive

How did OCC[C@@H]1C[C@H](O)[C@@H](O)[C@]2(OCCc3cc(Cl)ccc32)O1 do in these assays?
NOD2-RIPK2 inh: inactive; ABHD5 PLIN5 PPI: inactive

How did Cc1ccc(NC2=Nc3ccccc3N3C2=Nc2c(c(C)nn2-c2ccccc2)C3c2ccc(O)c(O)c2)cc1 (centres undefined) do in these assays?
NOD2-RIPK2 inh: 66; B2AR ag: inactive; TLR9-MyD88 block: 66; TLR4 MyD88 comp: 51; ABHD5 PLIN5 PPI: inactive; TLR4-MyD88 conf: 53; BLA inh HeLa: 84; TLR9-MyD88 conf: 59; BLA counter-1: 66; TLR9 CHO cytotox: inactive; NOD2-RIPK2 conf: 74; BLA counter-2: 81

What do the screens show for `CCCNC(=O)C1(C)CCN(C(=O)c2cccc(C#N)c2)C1` (centres undefined)?
NOD2-RIPK2 inh: inactive; ABHD5 PLIN5 PPI: inactive

What do the screens show for `CCOc1ccc(S(=O)(=O)N(CC(=O)N/N=C/c2ccc(-c3ccc([N+](=O)[O-])cc3)o2)c2ccccc2)cc1`?
NOD2-RIPK2 inh: 35; B2AR ag: inactive; TLR9-MyD88 block: 55; TLR4 MyD88 comp: 65; NTR1 agonist: inactive; ABHD5 PLIN5 PPI: inactive; TLR4-MyD88 conf: 50; BLA inh HeLa: 87; TLR9-MyD88 conf: 57; BLA counter-1: 59; TLR9 CHO cytotox: 22; NOD2-RIPK2 conf: 68; BLA counter-2: 76

What do the screens show for `NS(=O)(=O)c1ccc(Oc2ccc(S(N)(=O)=O)cc2)cc1`?
NOD2-RIPK2 inh: inactive; B2AR ag: inactive; TLR9-MyD88 block: inactive; TLR4 MyD88 comp: inactive; NTR1 agonist: inactive; ABHD5 PLIN5 PPI: inactive

High-throughput results: PubChem BioAssay, several laboratories
